# Bioassay records (PubChem BioAssay)
# A selection: hits, their analogues and other compounds. The true share with any hit is near 4.7%.
# D1 antagonist = human D1 dopamine receptor antagonism. HEK293 TREx D1 cells, calcium flux, dopamine EC80; active compounds read low. activity change, negative = inhibition, % at 10 µM. actives 3.2% (n = 360,000); in the data active means activity change below about -30%; further: on the % scale 0 is the no-effect control and ±100 the full control effect
#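 Calcium flux readout: force-coupled, inducible Hek293 Trex D1 line, cells induced overnight at 30 C with tetracycline, dye-loaded 30–90 min at RT. Antagonism scored against EC80 dopamine challenge given 180 s after compound.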
# D1 potentiator = enhances dopamine response at the human D1 receptor; P21728; HEK293 TREx D1 cells, calcium flux, dopamine EC20 potentiation; potentiation, % at 10 µM; actives 0.036% (n = 360,000); AID 504651; in the data active means potentiation above about 30%; further: 0% is about no effect
# D1 ag = activates the human D1 dopamine receptor. HEK293 T-REx D1 cells, calcium flux, agonist mode. actives 1% (n = 360,000). AID 504660. activation, % at 2 µM; further: 0% is about no effect
#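 Tetracycline-induced HEK293 TREx D1 cells, force-coupled to calcium signalling, were dye-loaded with a no-wash calcium kit. Compound was pin-added after a 10 s baseline. Fluorescence was read kinetically at 1 cycle/s for 180 s, with calcium rises flagged as agonism.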
# TRHR enhancer = TRH receptor (human) allosteric enhancement; actives 0.66% (n = 360,000); TRHR cells, fluo-8 calcium fluorescence, EC20 TRH enhancement; P34981; enhancement, % at 2 µM; AID 493056; in the data active means enhancement above about 30%; further: 0% is about no effect
# Target sequence (P34981 whole entry, looked up): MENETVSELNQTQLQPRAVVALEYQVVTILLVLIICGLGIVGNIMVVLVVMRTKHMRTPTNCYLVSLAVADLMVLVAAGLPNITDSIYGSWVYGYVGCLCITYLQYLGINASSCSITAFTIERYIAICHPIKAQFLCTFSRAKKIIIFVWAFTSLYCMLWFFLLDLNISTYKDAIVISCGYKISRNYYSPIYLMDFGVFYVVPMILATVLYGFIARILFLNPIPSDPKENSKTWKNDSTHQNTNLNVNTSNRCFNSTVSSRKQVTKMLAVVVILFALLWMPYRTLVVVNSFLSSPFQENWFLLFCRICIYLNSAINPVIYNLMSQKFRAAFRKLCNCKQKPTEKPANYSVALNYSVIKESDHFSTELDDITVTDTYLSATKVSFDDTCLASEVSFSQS
#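 TRHR-expressing cells loaded with fluo-8 calcium dye were read kinetically (ex 480/em 530) during compound addition, then stimulated with an EC20 of TRH (10 nM final). Enhancement of the Gq-mediated intracellular calcium response was scored.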
# TRHR ag = activates the human TRH receptor. P34981. TRHR cells, calcium flux fluo-8, FDSS agonist mode. activation, % at 2 µM. actives 0.18% (n = 360,000). AID 493084; further: 0% is about no effect
#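 Fluo-8-loaded TRHR cells; 10 s baseline, compound added, kinetic Ca2+ fluorescence read 1/s, agonist mode.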
# * marks the source's active call; other numbers are inactive results; . = not tested or not shown. Unless noted, no stated cut-off is given here; in the data, active means activation above about 30%; inactive means the rest.
SMILES,D1 antagonist,D1 potentiator,D1 ag,TRHR enhancer,TRHR ag
Cc1ccc(CSc2nnc(-c3cccs3)n2C)cc1,-40*,-6,0,-11,0
CCOc1ccc(S(=O)(=O)NC2CCCCCC2)cc1,-26,-9,4,-7,-1
C=C(C)C1CC=C(C)/C(=N/NC(=O)c2cccc([N+](=O)[O-])c2)C1 (stereo not given),9,8,-1,37*,-1
CCc1ccc(NC(=O)C2CCN(S(=O)(=O)c3ccc4c(c3)CC(C)N4C(C)=O)CC2)cc1 (stereo not given),-31*,-5,3,-6,-1
Cc1ccc(C(=O)c2c[nH]c(C(=O)NCc3cccnc3)c2)cc1,-49*,-10,3,4,-1
Cc1ccc(NC(=O)CCN2C(=O)NC3(CCCC3)C2=O)cc1,40,-3,3,0,0
Cc1nnc(SCC(=O)NC2CCCCCC2)n1N,-15,-3,3,2,1
CCCCOc1ccc(C(=O)NCCc2cccs2)cc1,-32*,-2,14,-4,2
CC(C)(C)OC(=O)Cc1nnc(C(C(=O)OCc2ccccc2)c2ccccc2)s1 (stereo not given),4,-2,15,-2,1
Cc1nc(-c2ccc(Cl)cc2)sc1CCNC(=O)Cc1ccc(F)cc1,-1,-4,12,3,0
CCC(=O)Nc1cccc(NC(=O)c2ccccc2Cl)c1,2,-4,2,-1,-1
CC1(C)CC(=O)C(N=Nc2ccc(F)cc2)=C(O)C1,-42*,-5,3,4,0
c1ccc(CNc2ncnc3c2cnn3Cc2ccccc2)cc1,-15,-9,52*,-1,8
Cc1cccc(C)c1NC(=O)COC(=O)CNC(=O)C1CCCCC1,-31*,-7,0,6,0
O=C(NCCCNC(=O)c1ccco1)c1ccc(F)cc1,-7,-10,3,1,0
c1ccc(Cc2noc(CN3CCN(C4CCc5ccccc5C4)CC3)n2)cc1 (stereo not given),1,5,32*,-1,0
O=C(CS(=O)c1cccc(C(F)(F)F)c1)Nc1ccccc1Cl (stereo not given),-47*,-8,4,7,1
COc1cccc(NC(=O)C2=C(C)C(=O)OC23CCN(C(C)=O)CC3)c1,1,1,-1,2,1
CN(C)CCCNc1nc2sc3c(c2c(=O)n1CCc1ccccc1)CCCCC3,-24,-3,59*,-3,9
COc1ccc(CCNC(=O)C2CCN(Cc3nc(-c4ccccc4C)oc3C)CC2)cc1OC,-40*,-6,37*,-4,0
CC(=O)Oc1cccc(/C=C2\C=C(c3ccc(C)cc3)OC2=O)c1,2,-6,7,-7,0
COc1cccc(CN2CCN(CCc3ccccc3)C(CCO)C2)c1OC (stereo not given),-9,-2,2,-3,-1
CCOc1ccccc1NC(=O)Nc1ccc(Cl)cc1,0,-2,15,1,0
COc1cc(CNCCCN2CCOCC2)cc(Br)c1OCc1ccc(Cl)cc1,.,-7,72*,-1,6
Cc1ccccc1C(=O)NNC(=S)NC(=O)c1ccccc1,-37*,-1,279*,-23,59*
SMILES,D1 antagonist,D1 potentiator,D1 ag,TRHR enhancer,TRHR ag
O=C(/C=C/c1ccccc1)Nc1cccnc1Oc1ccccc1F,-39*,0,9,4,0
Cc1cc(C)c(S(=O)(=O)Nc2nnc(C)s2)c(C)c1,-34*,-2,3,10,0
CCCC(C)C(=O)Nc1ccc(Cl)cn1 (stereo not given),-34*,-2,0,-4,0
Cc1nc2scc(C)n2c(=O)c1S(=O)(=O)Nc1cccc(C(F)(F)F)c1,-24,-2,22,5,1
Cc1cccc2sc(N(CCCN(C)C)C(=O)COc3ccccc3)nc12,1,-2,64*,27,3
COc1ccc(N=Cc2sc(O)c3ccccc23)cc1,-82*,9,544*,10,-1
N#Cc1c(-c2ccc(C(F)(F)F)cc2)cc(-c2ccccc2)[nH]c1=S,-31*,-6,1,-8,0
Cc1ccc(N2C(=O)CSC23C(=O)N(CC(=O)Nc2ccc(C(C)C)cc2)c2ccccc23)cc1C (stereo not given),11,-2,2,5,1
Clc1cccc(CNc2nnnn2-c2ccccc2)c1,-46*,-11,37*,-2,0
CCOc1ccc(S(=O)(=O)NCCC2=CCCCC2)c2ccccc12,-36*,-5,19,0,3
COc1ccc(C(=O)Nc2ccccc2[N+](=O)[O-])cc1S(=O)(=O)N1CCOCC1,-3,9,0,3,0
COc1ccc(C(C)NC(=O)C23CC4CC(CC(C4)C2)C3)cc1OC (stereo not given),2,12,0,-4,0
COc1ccc(NC(=O)C2CCN(S(=O)(=O)c3ccc(N4CCCC4=O)cc3)CC2)c(OC)c1,-16,3,0,-1,0
c1ccc2c(c1)oc1c(NCC3CCCO3)ncnc12 (stereo not given),8,-9,2,37*,0
Cc1c(-c2ccc(F)cc2)nc(N)c(C#N)c1-c1ccco1,-33*,2,2,-3,0
CCCCn1c(N)c(N(Cc2ccccc2OC)C(=O)c2c(CC)noc2C)c(=O)[nH]c1=O,-44*,5,1,-1,0
CCOC(=O)C1CCN(C(=O)Cn2nc(C)n3c(cc4sccc43)c2=O)CC1,-42*,-6,1,7,0
COc1ccc(OCCCn2c(=O)oc3ccc(C)cc32)cc1,-32*,2,73*,3,-1
COc1ccccc1CN1CCCCC1C(=O)O (stereo not given),-7,5,4,41*,0
CC(C)CC(NC(=O)c1cccc(Cl)c1)C(=O)O (stereo not given),40,4,4,8,1
O=c1c2ccccc2nc(/C=C/c2cccc3ccccc23)n1-c1ccc(F)cc1F,4,-2,1,-8,0
CC(C)(C)N1C(=O)c2ccc(C(=O)Nc3ccc(-c4nc5ccccc5[nH]4)cc3)cc2C1=O,-14,0,4,1,0
CCCc1cc(C(=O)N2CCCN(C)CC2)cs1,-2,-6,1,-1,0
COc1cc2c(cc1OC)[C@@H]1O[C@](c3ccsc3)(C2)Oc2cc(C)n(-c3ccccc3)c(=O)c21,9,-2,1,22,0
